# Activity calls are given as the source filed them. Unless noted, the rule behind the calls is not given here.
# Columns and labels:
# [1] = compounds binding Alexa647 anti-His antibody – biochemical, small-molecule microarray, 635 nm fluorescence, artefact control for SMM control protein annotation, primary screen (AID 1128); settings: higher = more signal;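 note: score merges feature fluorescence with signal-to-noise for each printed compound spot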
# [2] = tested on: Human papillomavirus type 1a E7 protein (residues 1-88); test: HPV1a E7 small-molecule binders, primary screen, biochemical, small-molecule microarray, residues 1-88, 635 nm (AID 1129); settings: small-molecule microarray binding, fluorescence 635 nm; higher = more signal
# [3] = biological target: Focal adhesion kinase 1 (Homo sapiens) (UniProt Q05397); test: PTK2 protein binding on printed compound slides – biochemical, small-molecule microarray, 635/667 nm fluorescence, BSA, DTT, primary screen (AID 1130); settings: 635 nm fluorescence, higher = more signal;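 note: composite of spot emission at 667 nm and signal to noise over triplicate slides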
# [4] = tested on: Fibrinogen (Alexa647-labelled); test: Alexa647-fibrinogen binding to printed small molecules – biochemical, small-molecule microarray, 635/667 nm fluorescence, artefact control for SMM control-protein annotation, profiling panel (AID 1131); settings: fibrinogen-A647 binding fluorescence, higher = more signal;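 note: z-score merges 667 nm fluorescence with per-spot signal-to-noise over triplicate slides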
# [5] = biological target: Follistatin (Homo sapiens) (UniProt P19883); test: FST protein binding to printed compounds – biochemical, small-molecule microarray, 635/667 nm fluorescence, primary screen (AID 1132); settings: 635 nm fluorescence, higher = more signal
# [6] = biological target: Fibroblast growth factor 2 (Homo sapiens) (UniProt P09038); test: basic fibroblast growth factor binding to printed compounds – biochemical, small-molecule microarray, 635/667 nm fluorescence, primary screen (AID 1133); settings: FGF2, fluorescence 635/667, higher = more signal
# [7] = JC-1 mitochondrial potential readout, lung cancer cells – cell-based, A549, JC-1 fluorescence, basal, 24 h, 100 nL, profiling panel (AID 1138); settings: higher = more signal;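 note: A549 lung adenocarcinoma cells under basal conditions with no added stimulus; test concentration not given here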
# Lefty1 = Lefty1 protein binding to printed compounds – biochemical, small-molecule microarray, 635/667 nm fluorescence, primary screen (AID 1139); settings: fluorescence 635/667, higher = more signal
# [8] = tested on: wheat germ agglutinin (Triticum aestivum), Alexa647-labelled; test: Alexa647-WGA lectin binding to printed small molecules – biochemical, small-molecule microarray, 635/667 nm fluorescence, artefact control for SMM control-protein annotation, profiling panel (AID 1140); settings: WGA-A647 binding, 635 nm fluorescence, higher = more signal;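 note: score merges 667 nm feature emission with signal to noise over triplicate slides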
# [9] = biological target: Luciferin 4-monooxygenase (Photinus pyralis) (UniProt P08659); test: inhibition of purified Photinus pyralis luciferase – biochemical, luminescence, purified enzyme, 2006 set, primary screen (AID 1141); settings: purified firefly luciferase, SteadyGlo luminescence, 30 min; higher = more signal, called active from +8 up or from −8 down;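 note: cell-free assay with purified firefly luciferase at 100 ng per well in PBS; test concentration not given here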
# [10] = tested on: Wnt5a (protein binding on small-molecule microarray); test: small molecules binding Wnt5a protein – biophysical, small-molecule microarray, 635/667 nm fluorescence, primary screen (AID 1142); settings: 635 nm fluorescence, higher = more signal;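 note: fluorescence read at 667 nm with signal to noise per printed feature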
# [11] = ATP-based viability of Huh7 replicon cells – cell-based, CellTiter-Glo luminescence, basal, 48 h, cytotoxicity control for HCV replication inhibitor project, primary screen (AID 1143); settings: higher = more signal, called active from +8 up or from −8 down;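 note: Huh7 hepatoma cells carrying a hepatitis C replication reporter with no stimulus; test concentration not given here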
# [12] = Pseudomonas biofilm growth suppression – PAO1 strain, BacTiter-Glo luminescence, LB-PBS, primary screen (AID 1144); settings: P. aeruginosa PAO1 biofilm, 12 h, higher = more signal
# [13] = basal CRE-LacZ reporter activity in PC12 – cell-based, unstimulated, primary screen (AID 1145); settings: no forskolin, luminescence, 4.5 h, higher = more signal, called active from +8 up or from −8 down
# [14] = forskolin-driven CRE-LacZ activity in PC12 – cell-based, CRE-LacZ reporter, forskolin-stimulated, primary screen (AID 1146); settings: luminescence, 4.5 h, higher = more signal, called active from +8 up or from −8 down;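 note: PC12 cells with 6xCRE LacZ reporter stimulated by forskolin 10 µM; beta-galactosidase reporter signal reflecting CREB driven transcription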
# [15] = biological target: Streptavidin (Streptomyces avidinii) (UniProt P22629); test: compounds binding control protein streptavidin – biophysical, small-molecule microarray, 635/667 nm fluorescence, artefact control for SMM compound annotation, primary screen (AID 1147); settings: higher = more signal;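 note: signal reflects streptavidin binding to arrayed compounds as a control protein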
# [16] = probe aInhba binding on compound microarray – biochemical, small-molecule microarray, 635/667 nm fluorescence, primary screen (AID 1148); settings: higher = more signal;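 note: score merges 667nm spot fluorescence with signal-to-noise for antibody binding to printed compounds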
# Torsin-1A (Homo sapiens) [17] = biological target: Torsin-1A (Homo sapiens) (UniProt O14656); test: TOR1A wild-type binding on microarray – cell lysate, small-molecule microarray, lysate, 635/667 nm, primary screen (AID 1149); settings: COS7 hTOR1A-WT lysate, 635 nm fluorescence, higher = more signal
# Torsin-1A (Homo sapiens) [18] = biological target: Torsin-1A (Homo sapiens) (UniProt O14656); test: torsin A mutant lysate binding on microarrays – cell lysate, small-molecule microarray, COS7 lysate, 635/667 nm fluorescence, primary screen (AID 1150); settings: COS7 hTOR1A mutant lysate, 635 nm fluorescence, higher = more signal;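 note: score pools 667 nm emission and signal to noise measuring lysate protein binding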
# [19] = tested on: Sonic hedgehog protein (Shh); test: Sonic hedgehog microarray binding compounds – biochemical, small-molecule microarray, 635/667 nm fluorescence, primary screen (AID 1151); settings: 635 nm fluorescence, higher = more signal;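 note: Shh protein binding to compounds spotted on small-molecule microarray slides; score combines spot fluorescence intensity with signal-to-noise across triplicate slides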
# Chain of Fibroblast growth factor 2 (Homo sapiens) (P09038 whole entry, looked up): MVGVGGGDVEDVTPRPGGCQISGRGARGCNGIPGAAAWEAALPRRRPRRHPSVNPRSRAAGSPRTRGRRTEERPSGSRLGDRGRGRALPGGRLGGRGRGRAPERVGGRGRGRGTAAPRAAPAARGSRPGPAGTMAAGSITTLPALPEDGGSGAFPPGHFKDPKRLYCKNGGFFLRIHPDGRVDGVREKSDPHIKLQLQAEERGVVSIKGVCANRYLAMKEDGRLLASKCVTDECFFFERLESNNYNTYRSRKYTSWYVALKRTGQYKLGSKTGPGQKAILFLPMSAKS
# Chain of Streptavidin (Streptomyces avidinii) (P22629 whole entry, looked up): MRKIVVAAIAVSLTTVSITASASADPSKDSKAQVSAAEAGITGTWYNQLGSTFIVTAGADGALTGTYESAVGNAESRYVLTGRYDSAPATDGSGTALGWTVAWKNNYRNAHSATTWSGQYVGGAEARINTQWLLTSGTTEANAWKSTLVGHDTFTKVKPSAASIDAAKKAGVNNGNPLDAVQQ
# Chain of Focal adhesion kinase 1 (Homo sapiens) (Q05397 whole entry, looked up): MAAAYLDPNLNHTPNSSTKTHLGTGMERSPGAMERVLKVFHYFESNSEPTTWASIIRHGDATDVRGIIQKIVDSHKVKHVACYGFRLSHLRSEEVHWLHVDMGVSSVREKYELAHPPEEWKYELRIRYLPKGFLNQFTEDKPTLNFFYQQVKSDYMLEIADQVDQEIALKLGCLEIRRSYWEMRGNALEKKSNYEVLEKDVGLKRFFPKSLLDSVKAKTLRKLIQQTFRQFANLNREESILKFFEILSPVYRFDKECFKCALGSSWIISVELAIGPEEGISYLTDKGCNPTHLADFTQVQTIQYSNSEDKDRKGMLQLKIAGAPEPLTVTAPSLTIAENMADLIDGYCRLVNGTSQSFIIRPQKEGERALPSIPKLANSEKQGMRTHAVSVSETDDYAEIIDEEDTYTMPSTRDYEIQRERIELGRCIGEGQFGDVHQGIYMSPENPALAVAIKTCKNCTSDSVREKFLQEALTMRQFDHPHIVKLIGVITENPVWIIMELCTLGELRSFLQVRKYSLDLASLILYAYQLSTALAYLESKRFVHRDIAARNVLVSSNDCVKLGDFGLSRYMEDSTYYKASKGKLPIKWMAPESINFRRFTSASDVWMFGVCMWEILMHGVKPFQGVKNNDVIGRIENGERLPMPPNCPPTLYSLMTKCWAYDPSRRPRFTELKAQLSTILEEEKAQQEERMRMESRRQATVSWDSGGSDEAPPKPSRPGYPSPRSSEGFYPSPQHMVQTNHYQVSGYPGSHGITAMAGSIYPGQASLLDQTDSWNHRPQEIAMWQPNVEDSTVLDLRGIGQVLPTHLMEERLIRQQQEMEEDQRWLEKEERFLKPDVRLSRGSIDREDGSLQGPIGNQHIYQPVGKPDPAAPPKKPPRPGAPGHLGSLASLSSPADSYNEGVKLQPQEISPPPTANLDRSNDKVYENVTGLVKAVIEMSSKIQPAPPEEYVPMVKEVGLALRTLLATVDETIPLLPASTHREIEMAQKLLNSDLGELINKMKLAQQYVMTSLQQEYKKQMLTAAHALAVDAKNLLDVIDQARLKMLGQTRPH
# Chain of Follistatin (Homo sapiens) (P19883 whole entry, looked up): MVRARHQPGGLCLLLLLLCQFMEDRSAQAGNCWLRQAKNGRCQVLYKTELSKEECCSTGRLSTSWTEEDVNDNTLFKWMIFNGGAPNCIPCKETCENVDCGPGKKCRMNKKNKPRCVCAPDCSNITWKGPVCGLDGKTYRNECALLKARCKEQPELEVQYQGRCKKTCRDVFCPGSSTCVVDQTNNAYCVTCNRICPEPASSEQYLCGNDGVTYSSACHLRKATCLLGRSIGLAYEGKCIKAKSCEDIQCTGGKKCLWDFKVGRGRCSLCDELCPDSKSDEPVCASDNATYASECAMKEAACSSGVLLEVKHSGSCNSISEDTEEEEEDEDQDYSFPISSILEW
# Chain of Luciferin 4-monooxygenase (Photinus pyralis) (P08659 whole entry, looked up): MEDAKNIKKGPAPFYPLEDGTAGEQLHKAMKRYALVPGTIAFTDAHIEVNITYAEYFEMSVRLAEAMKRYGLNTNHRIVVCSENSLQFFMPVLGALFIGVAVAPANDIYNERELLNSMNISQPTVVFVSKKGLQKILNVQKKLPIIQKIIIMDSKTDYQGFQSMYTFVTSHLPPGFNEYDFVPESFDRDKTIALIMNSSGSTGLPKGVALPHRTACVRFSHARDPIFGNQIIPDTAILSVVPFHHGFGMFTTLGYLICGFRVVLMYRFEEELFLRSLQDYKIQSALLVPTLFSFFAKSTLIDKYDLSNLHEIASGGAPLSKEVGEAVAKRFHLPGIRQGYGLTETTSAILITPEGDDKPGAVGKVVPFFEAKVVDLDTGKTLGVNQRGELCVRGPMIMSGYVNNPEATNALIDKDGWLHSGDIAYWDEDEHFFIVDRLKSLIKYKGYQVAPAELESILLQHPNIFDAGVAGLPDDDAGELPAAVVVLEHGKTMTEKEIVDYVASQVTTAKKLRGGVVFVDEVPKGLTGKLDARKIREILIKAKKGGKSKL
# Chain of Torsin-1A (Homo sapiens) (O14656 whole entry, looked up): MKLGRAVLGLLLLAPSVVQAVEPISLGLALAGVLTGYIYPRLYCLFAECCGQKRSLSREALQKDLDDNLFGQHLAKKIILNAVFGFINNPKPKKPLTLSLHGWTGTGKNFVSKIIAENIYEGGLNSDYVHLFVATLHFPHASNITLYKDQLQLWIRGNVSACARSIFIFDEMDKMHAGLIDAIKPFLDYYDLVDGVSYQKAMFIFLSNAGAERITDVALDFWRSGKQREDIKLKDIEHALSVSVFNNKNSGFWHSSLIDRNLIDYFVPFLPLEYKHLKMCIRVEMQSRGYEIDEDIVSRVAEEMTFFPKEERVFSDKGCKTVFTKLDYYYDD
Structure (SMILES),composite z-score [1],composite z-score [2],composite z-score [3],composite z-score [4],composite z-score [5],composite z-score [6],z-score [7],composite z-score (Lefty1),composite z-score [8],z-score [9],composite z-score [10],z-score [11],z-score [12],z-score [13],z-score [14],composite z-score [15],composite z-score [16],composite z-score (Torsin-1A (Homo sapiens) [17]),composite z-score (Torsin-1A (Homo sapiens) [18]),composite z-score [19]
COc1ccc([Si](C)(C)[C@@H]2[C@@H](CCO)O[C@]3(C(=O)N(Cc4ccccc4)c4ccc(N5C(=O)COc6ccccc65)cc43)[C@H]2C)cc1,0.807,1.13,0.294,0.191,0.197,-0.177,-0.081,0.351,0.622,0.806 (inactive),0.0063,-6.38 (inactive),-0.617 (inactive),-0.636 (inactive),0.0638 (inactive),0.104,-0.0832,-0.0843,-0.309,0.693
OCCCC1=CC(c2cccs2)N(Cc2cccc(OC(F)(F)F)c2)CC1 (stereo not given),0.357,-0.138,0.316,-1.42,-0.17,-0.546,0.593,0.226,0.771,-0.605 (inactive),-0.335,-1.06 (inactive),0.839 (inactive),0.593 (inactive),-0.368 (inactive),-0.889,-0.179,0.331,-0.632,0.243
COC(=O)C(CC#Cc1ccc2c(c1)[C@]1(C(=O)N2)[C@H](c2ccc(OCCO)cc2)N2[C@H](c3ccccc3)[C@H](c3ccccc3)OC(=O)[C@H]2[C@@H]1C(=O)O)C(=O)OC,3.08,1.19,1.38,0.915,0.915,0.228,0.161,0.861,1.1,-3.07 (inactive),0.138,-0.565 (inactive),-1.11 (inactive),-0.554 (inactive),0.295 (inactive),0.344,0.717,0.477,0.538,0.759
COc1ccc(C(=O)Nc2ccc(CN3C(=O)[C@@]4(O[C@@H](CC(=O)N5Cc6ccccc6C[C@H]5CO)[C@H]([Si](C)(C)c5ccc(OC)cc5)[C@H]4C)c4ccccc43)cc2)cc1,0.299,1.13,1.2,0.724,1.33,1.33,1.29,1.62,0.365,0.0093 (inactive),0.206,-3.32 (inactive),0.127 (inactive),0.381 (inactive),0.281 (inactive),-0.145,-0.154,1.31,0.002,1.62
CCCN1C(=O)[C@@H]2Cc3c([nH]c4ccccc34)[C@@H](c3cccc(O)c3)N2C1=O,-0.147,0.483,0.131,0.321,0.374,0.428,0.233,0.287,-0.0455,0.718 (inactive),-0.0436,0.792 (inactive),-0.23 (inactive),-0.374 (inactive),-0.0707 (inactive),-0.294,-0.024,0.288,0.193,0.216
Cc1ccccc1C(O)C1C=CC2C(=O)N(Cc3ccccc3)C(=O)C2N1n1cnnc1 (stereo not given),1.54,1.05,-0.0602,1.02,1.07,0.188,-0.478,0.694,0.429,1.39 (inactive),0.166,-0.293 (inactive),-1.45 (inactive),-0.667 (inactive),0.688 (inactive),0.0691,-0.0986,0.374,0.755,0.59
CCOC(=O)C[C@H]1[C@H](OC(=O)c2cc3ccccc3oc2=O)[C@@H](NC(=O)c2ccc3ccccc3n2)c2cc(OCCCO)ccc2N1C(=O)c1ccc2ccccc2n1,0.81,0.784,0.114,0.541,0.99,0.818,1.1,1.44,0.131,-0.204 (inactive),0.27,-0.529 (inactive),0.954 (inactive),11.8 (active),-1.72 (inactive),0.617,0.539,0.916,0.378,1.46
COC(=O)[C@@]1(Cc2ccc(OC)cc2)[C@H]2c3cc(C(=O)N4CCCC4)n(CCc4ccc(O)c(OC)c4)c3C[C@H]2CN1C(=O)c1ccccc1,0.772,0.23,0.717,0.219,-0.625,-0.46,-0.0583,-1.78,0.0523,0.551 (inactive),0.0928,-0.666 (inactive),-0.414 (inactive),2.5 (inactive),1.04 (inactive),0.199,0.12,0.168,0.774,-0.909
CN1C(=O)C2C=CC(C(O)c3ccc(F)cc3)N(N3CCCCC3)C2C1=O (stereo not given),2.59,0.978,1.34,0.167,0.0756,-0.627,-0.0964,-1.21,1.38,0.0216 (inactive),0.442,1 (inactive),-0.273 (inactive),1.01 (inactive),-0.523 (inactive),0.428,0.838,0.759,0.531,-0.846
C=CC[C@@]1(C(=O)NCCN2CCOCC2)N=C(c2ccc(OCCCO)cc2)O[C@@H]1c1ccccc1,0.432,1.24,0.49,0.755,1.46,1.73,-0.185,1.55,0.978,-0.43 (inactive),1.32,-0.914 (inactive),-0.299 (inactive),0.54 (inactive),-0.0392 (inactive),0.803,0.328,1.24,0.94,2.1

# Reference: PubChem BioAssay
